High-throughput results: PubChem, Sanford-Burnham Center for Chemical Genomics
Sampled rows, rich in hits. Any-hit rate of the full collection: about 3.1%.
Peg3 prom inh: Peg3 promoter activity inhibition; HeLa PEG-Prom luciferase reporter, luminescence, overnight; hit rate 1.7% among 360,000; inhibition, % at 20 µM;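 active means inhibition of at least 50% at 20 µM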
KKLEB tox: CF airway cell cytotoxicity counter-screen; KKLEB CF airway cells viability, ATPlite luminescence, overnight; hits give low values; cells stimulated with P. aeruginosa culture filtrate; activity change (cytotoxicity), % at 5 µM; hit rate 0.36% among 360,000; AID 602141;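 active means corrected activity change at or below -50% at 5 µM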
HIF-2a inh: inhibitors of HIF-2a | 786-0 RCC cells HIF-2a reporter, luciferase luminescence, overnight | inhibition, % at 18.8 µM | AID 624352 | hit rate 0.72% among 360,000;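 active means inhibition of the luminescence signal of 40% or more relative to plate controls, in a single-dose primary screen at 18.75 µM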
CF NFkB inh: inhibitors of cystic fibrosis induced NF-kB. KKLEB NF-kB-GFP reporter, PAF-induced, GFP fluorescence overnight. inhibition, % at 5 µM. hit rate 0.86% among 360,000. AID 588850;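 active means at least 50% inhibition at 5 µM, scaled per plate between neutral and stimulator controls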;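 further: PAF is a Pseudomonas aeruginosa culture filtrate used as stimulus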
PPC-1+TRAIL kill: PPC-1 cancer cell killing with TRAIL present; PPC-1 cells + TRAIL, ATPLite viability luminescence; cell killing (% activity), % at 4 µM or 5 µM; hit rate 0.41% among 220,000;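 active means cell killing above 50% in the first pass at 4 µM, then a duplicate retest at 5 µM averaging 50% or more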
TRAIL sens C8: caspase-8 TRAIL sensitization. inhibition (viability loss, TRAIL sensitization), % at 10 µM. hit rate 1% among 360,000. NB7+C8 cells + TRAIL, ATPlite viability luminescence. AID 624354;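 active means compounds causing at least 50% loss of cell viability in the single-dose screen, relative to plate controls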
Numbers stand for hits; – = inactive; · = no result given.

SMILES | Peg3 prom inh | KKLEB tox | HIF-2a inh | CF NFkB inh | PPC-1+TRAIL kill | TRAIL sens C8
CC1CCN(S(=O)(=O)c2ccc3c(c2)C(=NO)c2cc(S(=O)(=O)N4CCC(C)CC4)ccc2-3)CC1 | 100 | – | – | 83 | 97 | 95
Cc1ccc(C)c2c1c1ccccc1n2C | – | – | – | – | – | –
CC(C)c1ccc(S(=O)(=O)/N=C2\C=C(NS(=O)(=O)c3ccccc3)C(=O)c3ccccc32)cc1 | – | – | – | 73.7 | · | –
CCc1ccc(CNC(=O)c2ccc(OC3CCN(C(C)=O)CC3)c(OC)c2)nc1 | – | – | – | – | · | –
COc1cc(C(=O)COC(=O)c2cc([N+](=O)[O-])ccc2N2CCOCC2)ccc1OC(F)F | – | – | – | – | · | –
Cc1cccn2c(=O)c3cc(C(=O)NC4CCCC4)c(=N)n(CCc4ccccc4)c3nc12 | 69.2 | – | – | – | · | –
Cc1cccc(C)c1NC(=O)CNC(=O)c1ccccc1OCc1ccccc1 | – | – | – | – | · | –
Cc1ccc2nc(-c3cccc(SC4CCCCC4)c3)c(NCc3ccccc3)n2c1 | 67 | – | – | – | · | –
CCOC(=O)[C@H]1[C@H]2COc3ccc(C)cc3[C@@H]2N2C(=O)CN(C)C(=O)[C@@]12C | – | – | – | – | · | –
CC(C)N(Cc1ccccc1)S(=O)(=O)c1ccc2c(c1)NC(=O)CO2 | – | – | – | – | · | –
CN(C)CCNc1ccc(-c2nn(C)c(=O)c3ccccc23)cc1[N+](=O)[O-] | – | – | – | – | – | –
CC(C)CN1C(=S)SC(C)(C)C1n1oc(=O)n(-c2ccc(Cl)cc2)c1=O (stereo not drawn) | 66.5 | -56.2 | – | 65.4 | – | –
Cn1cc(CN2CCCC(C(=O)Nc3cccc(-c4cc5ccccc5[nH]4)c3)C2)cn1 (stereo not drawn) | 56 | – | – | – | · | –
CCc1cccc2c(C(=O)CSc3nnc(C4CC4)o3)c[nH]c12 | – | – | – | – | · | –
O=C(Nc1ccc(Br)cc1F)c1ccc2c(c1)OCCO2 | – | – | – | – | · | 53.6
C=CCN1c2ccccc2[C@]23C[C@@H](C(=O)OC)N(C(=O)c4cccs4)C2=NC(C(=O)OC)=C(C(=O)OC)[C@H]13 | 75 | – | – | – | – | –
CCCNC(=O)c1ccc2nc(-c3ccccc3)c(-c3ccccc3)nc2c1 | – | – | – | – | – | –
O=C(Nc1ccc2c(c1)nc1n2CCOC1)c1ccco1 | – | – | – | – | – | –
O=C(Nc1ccccc1F)c1ccc(C(=O)c2ccccc2)cc1 | – | – | – | – | · | –
CC(C)N1CCCC(C)(C(=O)Nc2ccccc2)C1 (stereo not drawn) | – | – | – | – | · | –
CC(C)C[C@@H](CN1CCC[C@@H]1CN1C(=S)NC[C@@H]1Cc1ccc(O)cc1)N1C[C@H](Cc2ccc(O)cc2)N(CC2CCCCCC2)C1=S | 80 | – | – | – | · | –
COc1ccc2oc(=Nc3ccccc3)c(-c3nc4ccccc4[nH]3)cc2c1 | – | -67 | – | – | 61 | 63
COc1ccccc1NC(=O)Nc1ccc2c(c1)nnn2C | – | – | – | – | – | 54
CCOc1cc2nc3c4ccccc4n(C)c3nc2cc1OCC | – | – | – | – | – | –
COc1ccc(CCNC(=O)Nc2ccc3nc([C@@H]4O[C@H](CO)[C@@H](O)[C@H](O)[C@H]4O)[nH]c3c2)cc1Br | – | – | – | – | · | –
SMILES | Peg3 prom inh | KKLEB tox | HIF-2a inh | CF NFkB inh | PPC-1+TRAIL kill | TRAIL sens C8
CCOc1ccc(NC(=O)COC(=O)c2cc(C)oc2C)cc1 | – | – | – | – | · | –
CCc1csc(CCNC(=O)C2CCC(=O)N(CCc3cccc(F)c3)C2)n1 (stereo not drawn) | – | – | – | – | · | –
COc1ccc(-c2c3c(nc4sc5c(Cl)nc(C)nc5c24)CCC3)cc1 | 108.8 | – | – | – | – | –
COC(=O)C1CC(C(=O)OC)C2C(C(=O)OC)CC(C(=O)OC)C12 (stereo not drawn) | – | – | – | – | · | –
O=C(N/N=C/c1ccccc1O)C1CC(=O)N(c2ccc(F)cc2)C1 (stereo not drawn) | 52 | – | – | – | · | –
CS(=O)(=O)c1ccc(Nc2nc(C(N)Cc3ccc(Cl)cc3)cs2)cc1 (stereo not drawn) | – | – | – | – | · | –
COC(=O)C1Cc2c([nH]c3ccccc23)C2CCC(=O)N12 (stereo not drawn) | – | – | – | – | · | –
CC1=C(O)C(=O)C(C2=C(O)C(=O)C(C)=C(O)C2=O)=C(O)C1=O | – | – | – | – | · | –
Oc1ccc(C[C@H]2CNC(=S)N2C[C@H]2CCCN2C[C@H](Cc2ccccc2)N2C[C@H](Cc3ccc(O)cc3)N(CCc3ccccc3)C2=S)cc1 | 76 | – | – | – | · | –
Cc1noc(C)c1C(=O)Nc1nc2ccc(S(C)(=O)=O)cc2s1 | – | – | – | – | · | 54.2
O=C(Nc1cccc(C(=O)O)c1)/C(=C\c1cccc([N+](=O)[O-])c1)NC(=O)c1ccc(Br)cc1 | – | – | – | – | · | –
COc1ccc(Br)cc1C(=O)Nc1cccc(-c2nnc(-c3ccco3)o2)c1 | 53.1 | – | – | – | · | –
Cc1ccc(NC(=O)c2ncn(CCCN3CCN(Cc4cccc5ccccc45)CC3)n2)cc1C | 96.7 | – | – | – | · | –
CC1C(=O)N2CCCc3cc(NC(=O)c4ccccc4Br)cc1c32 (stereo not drawn) | – | – | – | – | · | –
CSc1ccc(/C=C/C(=O)c2ccc(NC(=O)C(C)C)cc2)cc1 | – | – | – | – | – | –
CC(=O)c1ccc(N2CCN(S(=O)(=O)c3ccc4ccccc4c3)CC2)cc1 | – | – | – | – | · | –
CC(C)c1onc(C(=O)N2CCN(c3ccc(F)cc3)CC2)c1[N+](=O)[O-] | – | – | – | – | · | 65
COc1cccc(C(=O)Nc2ccc(C3CC3(Cl)Cl)cc2)c1 (stereo not drawn) | – | – | – | – | – | 49.3
COc1ccc2oc(=Nc3cccc(F)c3)c(C(N)=O)cc2c1 | – | – | – | – | – | –
CCOC(=O)/C=c1/s/c(=C/c2ccccc2OC)c(=O)n1CC(=O)N1CCOCC1 | – | – | – | – | · | –
COc1cc(N=Nc2ccc(Br)cc2)cc(C=O)c1O | – | – | – | 85 | · | –
COC(=O)c1c(NC(=O)c2ccc(C(=O)c3ccccc3)cc2)sc2c1CC(C)(C)NC2(C)C | 94.0 | – | – | – | · | –
N/C(Cc1ccc(Cl)c(Cl)c1)=N\OC(=O)c1cccs1 | – | – | – | – | – | 63.9
CN(Cc1cnc2nc(N)nc(N)c2n1)c1ccc(C(=O)NC(CCC(=O)O)C(=O)O)cc1 (stereo not drawn) | – | – | – | – | · | 81
COc1ccccc1N1CCN(C2=Nc3cccc4cccc2c34)CC1 | – | – | – | – | – | 67
O=C(Nc1ccc2c(c1)OCCO2)c1ccc(Cl)cc1Cl | – | – | – | – | · | 72.2
Fc1cccc(Cl)c1/C=C/c1cnc2ccccc2n1 | – | – | – | – | · | –
COc1ccc(CC(=O)Nc2ccc(-c3noc(-c4ccc(Cl)cc4)n3)cc2)cc1 | 57 | -55 | – | – | – | –
